Assay results published in PubChem BioAssay (EPA / NIEHS).
“And” between values parts separate entries of the source, which are not always exact repeats. Equal entries are not always repeated. Results filed as inconclusive are left out. The source made the active and inactive calls. The calls were made as follows: active = hit-call score of the fitted dose curve at least 0.9, where 1 is the maximum; inconclusive = response in the unintended direction; inactive = score below 0.9.

These compounds were tested against rat CYP2D2, Cyp2d26 (gene 25053) (UniProt P10634) (assay: NVS_ADME_rCYP2D2: NovaScreen (NVS) CYP450-related Enzyme Activity (ADME) Assay for rat CYP2D2 (AID 2283124)).
rat CYP2D2, Cyp2d26 (gene 25053), sequence (P10634 whole entry, looked up): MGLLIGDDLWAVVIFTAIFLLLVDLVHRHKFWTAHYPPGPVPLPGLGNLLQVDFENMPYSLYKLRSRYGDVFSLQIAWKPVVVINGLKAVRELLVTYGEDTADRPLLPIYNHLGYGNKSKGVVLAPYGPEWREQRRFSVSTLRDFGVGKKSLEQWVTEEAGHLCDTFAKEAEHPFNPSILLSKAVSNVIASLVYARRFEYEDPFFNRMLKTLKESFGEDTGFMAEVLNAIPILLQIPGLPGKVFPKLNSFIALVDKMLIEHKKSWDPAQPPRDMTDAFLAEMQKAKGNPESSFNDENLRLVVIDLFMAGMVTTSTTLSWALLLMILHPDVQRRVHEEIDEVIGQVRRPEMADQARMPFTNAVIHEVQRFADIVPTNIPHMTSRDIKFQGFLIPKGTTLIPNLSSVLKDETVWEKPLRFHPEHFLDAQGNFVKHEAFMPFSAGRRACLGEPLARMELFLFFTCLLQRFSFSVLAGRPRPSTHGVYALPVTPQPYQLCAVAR
Method: NVS_ADME_rCYP2D2 is a biochemical, single-readout assay that uses extracted gene-proteins in a cell-free assay. Measurements were taken 0.75 hour after chemical dosing in a 96-well plate.NVS_ADME_rCYP2D2 is one of one assay component(s) measured or calculated from the NVS_ADME_rCYP2D2 assay. It is designed to make measurements of enzyme activity, a form of enzyme reporter, as detected with fluorescence intensity signals by Fluorescence technology.Data from the assay component NVS_ADME_rCYP2D2 was analyzed into 1 assay endpoint. This assay endpoint, NVS_ADME_rCYP2D2, was analyzed in the positive analysis fitting direction relative to Acetonitrile as the negative control and baseline of activity. Using a type of enzyme reporter, loss-of-signal activity can be used to understand changes in the enzymatic activity as they relate to the gene Cyp2d2. Furthermore, this assay endpoint can be referred to as a primary readout, because this assay has produced multiple assay endpoints where this one serves a enzymatic activity function. To generalize the intended target to other relatable targets, this assay endpoint is annotated to the cyp intended target family, where the subfamily is xenobiotic metabolism.
Binding assays used specific radioligands (tritiated, iodinated) with non-radioactive competitive displacement ligands in agonist or antagonist protocols (as indicated) and various reference compounds and inhibitors to titrate specific binding to receptors and transporters. Most enzyme assays (CYPs, kinases, phosphatases, proteases, HDACs) used recombinant protein and specific substrates (fluorescence mostly, some colorimetric and radioactive) and inhibitors, followed by a biochemical separation of substrate and product. All assays for the biochemical HTS were initially run in duplicate at a single concentration (10 uM for CYP450 assays and 25 uM for all others). Assay-chemical combinations meeting a pre-defined threshold (e.g., 30% inhibition and other criteria defined below) were then run in singleton concentration-response format with maximum concentration of 20 uM for CYPs and 50 uM for all others. Each assay was run with positive and negative controls, and concurrent controls on every plate. The follow-up (secondary) screen tested active chemical-pairs in concentration series, as well as a few additional assays not tested in the primary screen, some selected negative inactives, and several cases re-run in the concentration series for confirmatory purposes.
For `CC(C)(C)C(=O)C(Oc1ccc(Cl)cc1)n1cncn1` (centres undefined), the AC50 was 5.33 µM (active) and 5.52 µM (active).
In the case of `COP(=S)(OC)SCn1nnc2ccccc2c1=O`, the AC50 is reported as 7.04 µM (active).
With `CCN(CC)C(=O)C(C)Oc1cccc2ccccc12` (centres undefined) the AC50 was 6.02 µM (active).
`CCNP(=S)(OC)O/C(C)=C/C(=O)OC(C)C` (centres undefined) was tested, and the AC50 was 5.41 µM (active).
For `CC1(C)CCC(=Cc2ccc(Cl)cc2)C1(O)Cn1cncn1` (centres undefined), the outcome was “inactive”.
`Cn1c(-c2ccccc2)cc(-c2ccccc2)[n+]1C` was tested, and the AC50 was 5.35 µM (active).
With `COP(=S)(OC)Oc1ccc([N+](=O)[O-])c(C)c1` the AC50 was 5.28 µM (active).
In the case of `CCCCOCN(C(=O)CCl)c1c(CC)cccc1CC`, the AC50 is reported as 3.35 µM (active).
`CCCCC(C#N)(Cn1cncn1)c1ccc(Cl)cc1` (centres undefined) was tested, and the AC50 was 6.44 µM (active).
For `CCOP(=S)(OCC)Oc1nc(Cl)n(C(C)C)n1`, the AC50 was 5.76 µM (active).
In the case of `CCCCC(O)(Cn1cncn1)c1ccc(Cl)cc1Cl` (centres undefined), the AC50 is reported as 4.09 µM (active).
For `CCOc1cc(C(C)(C)C)ccc1C1COC(c2c(F)cccc2F)=N1` (centres undefined), the AC50 was 0.55 µM (active).
In the case of `CCNC(=O)NC(=O)C(C#N)=NOC`, the outcome is reported as “inactive”.
For `CCCN(CC)CC1COC2(CCC(C(C)(C)C)CC2)O1` (centres undefined), the AC50 was 6.05 µM (active) and 2.09 µM (active).
